{"source": "paper PMC11006913", "assay_in_all_cases": "PBM; 200 nM protein, PBS", "conditions_in_all_cases": "dsDNA, one strand shown", "key": {"HOXC10 [1]": {"target": "HOXC10 (Homo sapiens, UniProt Q9NYD6 254-340)", "sequence (Q9NYD6 254-340)": "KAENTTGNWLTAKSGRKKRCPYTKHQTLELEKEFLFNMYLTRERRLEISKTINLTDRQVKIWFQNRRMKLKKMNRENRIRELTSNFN"}, "ALX3 [2]": {"target": "ALX3 (Homo sapiens, UniProt O95076 139-225, N203Q)", "sequence (O95076 139-225 N203Q)": "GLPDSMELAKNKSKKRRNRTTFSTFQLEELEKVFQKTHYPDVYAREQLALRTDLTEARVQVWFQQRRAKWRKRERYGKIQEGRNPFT"}, "HOXC10 [3]": {"target": "HOXC10 (Homo sapiens, UniProt Q9NYD6 254-340, K271E)", "sequence (Q9NYD6 254-340 K271E)": "as the sequence (Q9NYD6 254-340) above, with K18E counted along it"}, "ALX3 [4]": {"target": "ALX3 (Homo sapiens, UniProt O95076 139-225)", "sequence (O95076 139-225)": "as the sequence (O95076 139-225 N203Q) above, with Q65N counted along it"}, "ALX3 [5]": {"target": "ALX3 (Homo sapiens, UniProt O95076 139-225, L168Q)", "sequence (O95076 139-225 L168Q)": "as the sequence (O95076 139-225 N203Q) above, with L30Q, Q65N counted along it"}, "ALX3 [6]": {"target": "ALX3 (Homo sapiens, UniProt O95076 139-225, L168V)", "sequence (O95076 139-225 L168V)": "as the sequence (O95076 139-225 N203Q) above, with L30V, Q65N counted along it"}, "ALX3 [7]": {"target": "ALX3 (Homo sapiens, UniProt O95076 139-225, N203S)", "sequence (O95076 139-225 N203S)": "as the sequence (O95076 139-225 N203Q) above, with Q65S counted along it"}, "ALX4": {"target": "ALX4 (Homo sapiens, UniProt Q9H161 200-286, Q225E)", "sequence (Q9H161 200-286 Q225E)": "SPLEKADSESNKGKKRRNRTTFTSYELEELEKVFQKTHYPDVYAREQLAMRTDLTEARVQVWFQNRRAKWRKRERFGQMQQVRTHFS"}, "HOXD13 [8]": {"target": "HOXD13 (Homo sapiens, UniProt P35453 263-343, T313R)", "sequence (P35453 263-343 T313R)": "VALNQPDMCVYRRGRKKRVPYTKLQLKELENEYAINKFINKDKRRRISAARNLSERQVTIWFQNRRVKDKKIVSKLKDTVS"}, "HOXD13 [9]": {"target": "HOXD13 (Homo sapiens, UniProt P35453 263-343)", "sequence (P35453 263-343)": "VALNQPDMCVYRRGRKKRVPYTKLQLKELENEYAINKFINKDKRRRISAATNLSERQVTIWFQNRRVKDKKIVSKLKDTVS"}, "HOXD13 [10]": {"target": "HOXD13 (Homo sapiens, UniProt P35453 263-343, T313A)", "sequence (P35453 263-343 T313A)": "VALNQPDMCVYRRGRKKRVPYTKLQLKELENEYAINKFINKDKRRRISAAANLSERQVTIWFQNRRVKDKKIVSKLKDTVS"}, "HOXC9": {"target": "HOXC9 (Homo sapiens, UniProt P31274 178-260, R222W)", "sequence (P31274 178-260 R222W)": "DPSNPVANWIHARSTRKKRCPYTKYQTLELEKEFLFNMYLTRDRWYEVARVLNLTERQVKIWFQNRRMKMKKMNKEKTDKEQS"}, "HOXB6 [11]": {"target": "HOXB6 (Homo sapiens, UniProt P17509 132-218, K202E)", "sequence (P17509 132-218 K202E)": "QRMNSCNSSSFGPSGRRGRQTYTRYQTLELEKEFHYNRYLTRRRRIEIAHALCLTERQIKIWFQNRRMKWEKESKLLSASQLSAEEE"}, "PROP1 [12]": {"target": "PROP1 (Homo sapiens, UniProt O75360 56-141)", "sequence (O75360 56-141)": "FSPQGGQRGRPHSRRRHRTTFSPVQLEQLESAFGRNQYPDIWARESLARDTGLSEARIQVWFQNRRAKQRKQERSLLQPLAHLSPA"}, "PROP1 [13]": {"target": "PROP1 (Homo sapiens, UniProt O75360 56-141, R99H)", "sequence (O75360 56-141 R99H)": "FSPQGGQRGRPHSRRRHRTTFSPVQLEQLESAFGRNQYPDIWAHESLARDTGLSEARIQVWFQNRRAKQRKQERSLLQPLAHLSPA"}, "PROP1 [14]": {"target": "PROP1 (Homo sapiens, UniProt O75360 56-141, F88S)", "sequence (O75360 56-141 F88S)": "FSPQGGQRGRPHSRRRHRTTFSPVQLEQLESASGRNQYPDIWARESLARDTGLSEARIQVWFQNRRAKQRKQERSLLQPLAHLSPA"}, "HOXB6 [15]": {"target": "HOXB6 (Homo sapiens, UniProt P17509 132-218)", "sequence (P17509 132-218)": "as the sequence (P17509 132-218 K202E) above, with E71K counted along it"}, "PAX4 [16]": {"target": "T1, PAX4 (Homo sapiens, UniProt O43316 9-242, R200K)", "T1 sequence": "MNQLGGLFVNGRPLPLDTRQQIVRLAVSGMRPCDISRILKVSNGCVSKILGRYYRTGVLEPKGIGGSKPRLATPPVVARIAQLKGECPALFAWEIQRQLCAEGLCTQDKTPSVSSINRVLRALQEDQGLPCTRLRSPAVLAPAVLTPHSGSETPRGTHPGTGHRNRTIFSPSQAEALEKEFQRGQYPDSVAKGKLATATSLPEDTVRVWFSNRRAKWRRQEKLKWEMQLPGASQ"}, "PAX4 [17]": {"target": "T2, PAX4 (Homo sapiens, UniProt O43316 9-242)", "T2 sequence": "T1 sequence with K192R"}, "PAX4 [18]": {"target": "T3, PAX4 (Homo sapiens, UniProt O43316 9-242, R200Q)", "T3 sequence": "T1 sequence with K192Q"}, "PAX4 [19]": {"target": "T4, PAX4 (Homo sapiens, UniProt O43316 9-242, F177V)", "T4 sequence": "T1 sequence with F169V, K192R"}, "PAX4 [20]": {"target": "T5, PAX4 (Homo sapiens, UniProt O43316 9-242, F177Y)", "T5 sequence": "T1 sequence with F169Y, K192R"}, "PAX4 [21]": {"target": "T6, PAX4 (Homo sapiens, UniProt O43316 9-242, R227W)", "T6 sequence": "T1 sequence with K192R, R219W"}, "NKX2-6 [22]": {"target": "T7, NKX2-6 (Homo sapiens, UniProt A6NCS4 118-204)", "T7 sequence": "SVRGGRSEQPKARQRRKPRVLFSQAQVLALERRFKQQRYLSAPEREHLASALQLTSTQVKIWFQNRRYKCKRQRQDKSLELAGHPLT"}, "NKX2-6 [23]": {"target": "T8, NKX2-6 (Homo sapiens, UniProt A6NCS4 118-204, F151L)", "T8 sequence": "T7 sequence with F34L"}}, "note": "Changes are numbered by the printed parent chain.", "data": [{"sequence": "CGAAGGGC", "values": [{"measurement": "binding signal", "setting": "HOXC10 [1]", "value": "9.97 upbm affinity estimate (log intensity, higher = more binding, comparable within an allelic series)"}, {"measurement": "binding signal", "setting": "ALX3 [2]", "value": "7.68 upbm affinity estimate (log intensity, higher = more binding, comparable within an allelic series)"}, {"measurement": "binding signal", "setting": "HOXC10 [3]", "value": "10.1 upbm affinity estimate (log intensity, higher = more binding, comparable within an allelic series)"}, {"measurement": "binding signal", "setting": "ALX3 [4]", "value": "7.61 upbm affinity estimate (log intensity, higher = more binding, comparable within an allelic series)"}, {"measurement": "binding signal", "setting": "ALX3 [5]", "value": "7.69 upbm affinity estimate (log intensity, higher = more binding, comparable within an allelic series)"}, {"measurement": "binding signal", "setting": "ALX3 [6]", "value": "7.8 upbm affinity estimate (log intensity, higher = more binding, comparable within an allelic series)"}, {"measurement": "binding signal", "setting": "ALX3 [7]", "value": "7.67 upbm affinity estimate (log intensity, higher = more binding, comparable within an allelic series)"}]}, {"sequence": "CCAATAAA", "values": [{"measurement": "binding signal", "setting": "HOXC10 [1]", "value": "12.1 upbm affinity estimate (log intensity, higher = more binding, comparable within an allelic series)"}, {"measurement": "binding signal", "setting": "ALX4", "value": "11.4 upbm affinity estimate (log intensity, higher = more binding, comparable within an allelic series)"}, {"measurement": "binding signal", "setting": "HOXD13 [8]", "value": "11.1 upbm affinity estimate (log intensity, higher = more binding, comparable within an allelic series)"}, {"measurement": "binding signal", "setting": "HOXD13 [9]", "value": "12.4 upbm affinity estimate (log intensity, higher = more binding, comparable within an allelic series)"}, {"measurement": "binding signal", "setting": "HOXC10 [3]", "value": "11.3 upbm affinity estimate (log intensity, higher = more binding, comparable within an allelic series)"}, {"measurement": "binding signal", "setting": "HOXD13 [10]", "value": "12.2 upbm affinity estimate (log intensity, higher = more binding, comparable within an allelic series)"}, {"measurement": "binding signal", "setting": "HOXC9", "value": "11.1 upbm affinity estimate (log intensity, higher = more binding, comparable within an allelic series)"}]}, {"sequence": "GGGGGGAA", "values": [{"measurement": "binding signal", "setting": "HOXC10 [1]", "value": "10 upbm affinity estimate (log intensity, higher = more binding, comparable within an allelic series)"}, {"measurement": "binding signal", "setting": "HOXB6 [11]", "value": "9 upbm affinity estimate (log intensity, higher = more binding, comparable within an allelic series)"}, {"measurement": "binding signal", "setting": "HOXC10 [3]", "value": "9.95 upbm affinity estimate (log intensity, higher = more binding, comparable within an allelic series)"}, {"measurement": "binding signal", "setting": "PROP1 [12]", "value": "6.74 upbm affinity estimate (log intensity, higher = more binding, comparable within an allelic series)"}, {"measurement": "binding signal", "setting": "PROP1 [13]", "value": "6.57 upbm affinity estimate (log intensity, higher = more binding, comparable within an allelic series)"}, {"measurement": "binding signal", "setting": "PROP1 [14]", "value": "6.2 upbm affinity estimate (log intensity, higher = more binding, comparable within an allelic series)"}, {"measurement": "binding signal", "setting": "HOXB6 [15]", "value": "9.07 upbm affinity estimate (log intensity, higher = more binding, comparable within an allelic series)"}]}, {"sequence": "CAAATAAA", "values": [{"measurement": "binding signal", "setting": "HOXC10 [1]", "value": "11.4 upbm affinity estimate (log intensity, higher = more binding, comparable within an allelic series)"}]}, {"sequence": "AGGGAGGC", "values": [{"measurement": "binding signal", "setting": "HOXC10 [1]", "value": "9.98 upbm affinity estimate (log intensity, higher = more binding, comparable within an allelic series)"}, {"measurement": "binding signal", "setting": "PAX4 [16]", "value": "9.2 upbm affinity estimate (log intensity, higher = more binding, comparable within an allelic series)"}, {"measurement": "binding signal", "setting": "PAX4 [17]", "value": "9.2 upbm affinity estimate (log intensity, higher = more binding, comparable within an allelic series)"}, {"measurement": "binding signal", "setting": "PAX4 [18]", "value": "9.17 upbm affinity estimate (log intensity, higher = more binding, comparable within an allelic series)"}, {"measurement": "binding signal", "setting": "PAX4 [19]", "value": "9.02 upbm affinity estimate (log intensity, higher = more binding, comparable within an allelic series)"}, {"measurement": "binding signal", "setting": "HOXC10 [3]", "value": "10 upbm affinity estimate (log intensity, higher = more binding, comparable within an allelic series)"}, {"measurement": "binding signal", "setting": "PAX4 [20]", "value": "9.16 upbm affinity estimate (log intensity, higher = more binding, comparable within an allelic series)"}, {"measurement": "binding signal", "setting": "PAX4 [21]", "value": "9.18 upbm affinity estimate (log intensity, higher = more binding, comparable within an allelic series)"}]}, {"sequence": "CCCCACCG", "values": [{"measurement": "binding signal", "setting": "HOXC10 [1]", "value": "10.2 upbm affinity estimate (log intensity, higher = more binding, comparable within an allelic series)"}, {"measurement": "binding signal", "setting": "PAX4 [16]", "value": "9.41 upbm affinity estimate (log intensity, higher = more binding, comparable within an allelic series)"}, {"measurement": "binding signal", "setting": "PAX4 [17]", "value": "9.56 upbm affinity estimate (log intensity, higher = more binding, comparable within an allelic series)"}, {"measurement": "binding signal", "setting": "PAX4 [18]", "value": "9.46 upbm affinity estimate (log intensity, higher = more binding, comparable within an allelic series)"}, {"measurement": "binding signal", "setting": "PAX4 [19]", "value": "9.14 upbm affinity estimate (log intensity, higher = more binding, comparable within an allelic series)"}, {"measurement": "binding signal", "setting": "HOXC10 [3]", "value": "10.1 upbm affinity estimate (log intensity, higher = more binding, comparable within an allelic series)"}, {"measurement": "binding signal", "setting": "PAX4 [20]", "value": "9.27 upbm affinity estimate (log intensity, higher = more binding, comparable within an allelic series)"}, {"measurement": "binding signal", "setting": "PAX4 [21]", "value": "9.33 upbm affinity estimate (log intensity, higher = more binding, comparable within an allelic series)"}]}, {"sequence": "CCCCCAGG", "values": [{"measurement": "binding signal", "setting": "HOXC10 [1]", "value": "10.1 upbm affinity estimate (log intensity, higher = more binding, comparable within an allelic series)"}, {"measurement": "binding signal", "setting": "ALX3 [2]", "value": "7.76 upbm affinity estimate (log intensity, higher = more binding, comparable within an allelic series)"}, {"measurement": "binding signal", "setting": "NKX2-6 [22]", "value": "9.38 upbm affinity estimate (log intensity, higher = more binding, comparable within an allelic series)"}, {"measurement": "binding signal", "setting": "HOXC10 [3]", "value": "10.1 upbm affinity estimate (log intensity, higher = more binding, comparable within an allelic series)"}, {"measurement": "binding signal", "setting": "ALX3 [4]", "value": "7.79 upbm affinity estimate (log intensity, higher = more binding, comparable within an allelic series)"}, {"measurement": "binding signal", "setting": "ALX3 [5]", "value": "7.67 upbm affinity estimate (log intensity, higher = more binding, comparable within an allelic series)"}, {"measurement": "binding signal", "setting": "NKX2-6 [23]", "value": "9.1 upbm affinity estimate (log intensity, higher = more binding, comparable within an allelic series)"}, {"measurement": "binding signal", "setting": "ALX3 [6]", "value": "7.72 upbm affinity estimate (log intensity, higher = more binding, comparable within an allelic series)"}, {"measurement": "binding signal", "setting": "ALX3 [7]", "value": "7.71 upbm affinity estimate (log intensity, higher = more binding, comparable within an allelic series)"}]}, {"sequence": "CTTTATTA", "values": [{"measurement": "binding signal", "setting": "HOXC10 [1]", "value": "12.2 upbm affinity estimate (log intensity, higher = more binding, comparable within an allelic series)"}, {"measurement": "binding signal", "setting": "HOXD13 [8]", "value": "10.6 upbm affinity estimate (log intensity, higher = more binding, comparable within an allelic series)"}, {"measurement": "binding signal", "setting": "HOXD13 [9]", "value": "11.8 upbm affinity estimate (log intensity, higher = more binding, comparable within an allelic series)"}, {"measurement": "binding signal", "setting": "HOXC10 [3]", "value": "11.7 upbm affinity estimate (log intensity, higher = more binding, comparable within an allelic series)"}, {"measurement": "binding signal", "setting": "HOXD13 [10]", "value": "11.5 upbm affinity estimate (log intensity, higher = more binding, comparable within an allelic series)"}]}]}
